Results from PubChem BioAssay (NCI).
Compounds without any hit were thinned out: in the full panel of roughly 83,000, 20% have a hit.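 Compound tested at a single concentration for 48 hours in 96-well plates; a percent growth value below 10 was scored as active.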 Activity calls are given as the source filed them.

test system: HCT-15 colon; assay: NCI-60 one-dose screen, 48 h (100 = growth as untreated, 0 = no growth, -100 = all killed); conditions: 10 µM unless noted
Description: Growth inhibition of the HCT-15 human tumor cell line is measured as a screen for anti-cancer activity. Cells are grown in 96 well plates and exposed to the test compound for 48 hours. Compounds are tested at a single concentration, which is 10^-5 M for most compounds. The reported endpoint is percent growth (GI% or GIPRCNT), where numbers from 0 - 100% represent growth inhibition, and numbers from -100% - 0 represent cell death. For example, a value of 40 represents 60% growth inhibition. A value of 0 means no net growth occurred over the course of the experiment. A value of -40 indicates 40% of cells at the beginning of the experiment died by the end of the experiment. A value of -100 means all cells are dead at the end of the experiment.
NCI-60 Human Tumor Cell Lines Screen was performed using the standard one-dose NCI protocol, which is described in more detail at https://dtp.cancer.gov/discovery_development/nci-60/default.htm.
Compounds with GIPRCNT values below 10 were considered active. Activity score was based on GIPRCNT using the following formula: […]
Score is 0 for GIPRCNT values of 100 or above, 50 for GIPRCNT values of 0, and 100 for GIPRCNT values of -100.

| SMILES | growth |
| --- | --- |
| CCSc1nc(NC)c2cc(-c3ccc(C(F)(F)F)cc3)ccc2n1 | 95.5% (inactive) |
| CN1C(=O)/C(=C/c2ccc(C(=O)Nc3ncc(Cc4ccc(Cl)cc4)s3)cc2)SC1=S | 21.7% (inactive) |
| CCO/C=N/C1=C(C#N)C(c2ccc(OC)cc2)c2sc3c(F)cccc3c2O1 (stereo not given) | 21.3% (inactive) |
| Cc1ccc(-c2cc(-c3ccc(Cl)cc3)nc(NC(=O)c3cccnc3)n2)cc1 | 94.5% (inactive) |
| Cc1nc2sc(C(=O)Nc3ccccc3)c(N)c2cc1C(=O)c1ccccc1 | 24.4% (inactive) |
| O=C1c2cc(Cl)ccc2S(=O)(=O)c2c(NCCCNCCO)nc3ccccc3c21 | -65.4% (active) |
| Cc1ccc(/C=C2\CN(C(=O)OC(C)(C)C)C/C(=C\c3ccc(C)cc3)C2=O)cc1 | 1.94% (active) |
| COc1ccc(-c2cc(-c3ccc(Cl)cc3)c(C#N)c(=O)n2CCCCC(=O)Nc2ccccc2N)cc1 | 19.3% (inactive) |
| Fc1cc(F)cc(C(c2c[nH]c3ccccc23)c2c[nH]c3ccccc23)c1 | 79.5% (inactive) |
| CCN(CC)CCOc1ccc(C(=C(C)c2ccc(Cl)cc2)c2ccc(OCCN(CC)CC)cc2)cc1 | -76.9% (active) |
| CCOC(=O)c1cc(-c2ccc([N+](=O)[O-])cc2)n(-c2ccc(C(=O)O)c(O)c2)c1C | 50.2% (inactive) |
| CCN(CC)CCNC(=O)c1cn2ncnc(Oc3ccc(NC(=O)Nc4ccc(Cl)c(C(F)(F)F)c4)c(F)c3)c2c1C | -38.7% (active) |
| COC(=O)c1n[nH]c2ccc3nc(-c4cn[nH]c4C(F)(F)F)c4c(c3c12)CCCC4 | 39% (inactive) |
| CN(C)CCNC(=O)c1cccc(-c2cnc3ccc(-c4ccc5c(c4)OCO5)nn23)c1 | 46% (inactive) |
| COC(=O)c1cc(-c2ccc(OC)cc2)[nH]c1N/N=C/c1c(Cl)cccc1Cl | 16.4% (inactive) |
| CCCNC(=O)Oc1ccc(/C(=C(/C)Cc2ccc(OC)cc2)c2ccc(OCCCN(C)C)cc2)cc1 | 70.3% (inactive) |
| O=C1c2cccnc2C(=O)c2c1c(C(=O)NCCCN1CCCCC1)c1ccccn21 | -71.8% (active) |
| Cc1c(-c2nc3ccc(F)cc3c(=O)[nH]2)c2ccccc2n1C | 22.9% (inactive) |
| CCOc1nc(-c2ccccc2)cc2c(O)c(C(=O)NN)[nH]c(=O)c12 | 106% (inactive) |
| O=C1CC(N2C(=O)/C(=C/C(Cl)=C\c3ccc([N+](=O)[O-])cc3)SC2=S)C(=O)N1c1ccc(Cl)cc1 (stereo not given) | -8.75% (active) |

| SMILES | growth |
| --- | --- |
| C#CCOc1cccc(Nc2ncnc3c(NC(=O)C=C)cccc23)c1 | 21.3% (inactive) |
| COc1ccc(C2c3sc4c(F)cccc4c3Oc3nc[nH]c(=O)c32)cc1 (stereo not given) | 74.9% (inactive) |
| Cc1nnc(-n2c(O)cc(=O)n(-c3ccccc3)c2=S)nc1/C=C/c1ccc(N(C)C)cc1 | 28.9% (inactive) |
| Nc1nc2c([nH]1)c1[nH]c3ccccc3c1c1[nH]c3ccccc3c21 | 51% (inactive) |
| CC/C(=C(/c1ccc(Cl)cc1)c1ccc(OCCN2CCCC2)cc1)c1ccc(OC)cc1 | 28.1% (inactive) |
| CCCCOC(=O)OCc1cc(=O)c(O)co1 | 106% (inactive) |
| CC(C)CCNC(=O)Cn1cccc(NC(=O)OCc2ccccc2)c1=O | 111% (inactive) |
| CC(C)CCC[C@@H](C)[C@H]1CC[C@H]2[C@@H]3CC=C4C[C@@H](C(C(=O)O)C(=O)O)CC[C@]4(C)[C@H]3CC[C@]12C | -6.36% (active) |
| N#CCSc1nnc2n(Cc3ccccc3)c(=O)c3c4c(sc3n12)CCCC4 | 96.2% (inactive) |
| O=c1oc2ccccc2cc1C1=NN=C(SCc2ccccc2)SC1 | 101% (inactive) |
| CN[C@]12CC3(C=CC(=O)C=C3)O[C@@]1(Cc1ccc(OC)cc1)N(C)C(=O)N2 | 4.25% (active) |
| O=C(Cc1ccccc1)Nc1nc(O)c(/C=C2\C(=O)C=Cc3ccccc32)s1 | 100% (inactive) |
| N#C/C(=C\c1ccc2ccccc2c1)c1cc2ccccc2[nH]1 | 22.5% (inactive) |
| CN1CCN(c2ccc(C(=O)Nc3cccc(C#Cc4cccc5[nH]nc(N)c45)c3)cc2C(F)(F)F)CC1 | -53.9% (active) |
| COc1cccc([C@H]2c3[nH]c4ccccc4c3C[C@H]3C(=O)N(CCCCCCC(=O)NO)CC(=O)N23)c1 | 105% (inactive) |
| CCCCCCCCCCCCCCCCCCOc1ccccc1CC(=O)OCC[N+]1(C)CCCC1 | 68.1% (inactive) |
| COC(=O)CCC(=O)C(=O)OC | 16.6% [10 mM] (inactive) |
| CCc1n(Cc2ccc3ccccc3c2)cc[n+]1Cc1ccc2ccccc2c1 | 70.1% (inactive) |
| CCNc1nc(-c2ccc(Cl)c(OC)c2)c(-c2ccnc(NCCCNS(=O)(=O)c3ccc(Cl)cc3)n2)s1 | 61.6% (inactive) |
| COc1cc(/C=C/C(=O)c2cccc(Nc3nc(Nc4ccccc4)nc(Nc4ccccc4)n3)c2)cc(OC)c1OC | 49.6% (inactive) |
